These results are taken from PubChem BioAssay (EPA / NIEHS).

Structures are written as SMILES. “And” between values parts separate entries of the source, which are not always exact repeats. Equal values may be shown once. Inconclusive results are not listed. More than one record can exist for a structure, and the calls need not agree. The source made the active and inactive calls. How the source made its calls: active means hit-call score of the fitted dose curve at least 0.9, where 1 is the maximum; inconclusive means response in the unintended direction; inactive means score below 0.9.

In one assay the target is Cellular tumor antigen p53 (Homo sapiens) (UniProt P04637). Nature of the assay: TOX21_p53_BLA_p5_ratio: Tox21 HCT-116 p53 Agonism Beta-lactamase Assay, Ratio, Phase 5 (AID 2283599). The procedure, abridged: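 Beta-lactamase reporter ratio (blue 460 nm over green 530 nm, 405 nm excitation) after 2 h CCF4-AM loading, in HCT-116 cells exposed 16 h at 37 C to compounds pinned at 217-fold dilution. Increases relative to DMSO baseline scored.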
Sequence of Cellular tumor antigen p53 (Homo sapiens) (P04637 whole entry, looked up): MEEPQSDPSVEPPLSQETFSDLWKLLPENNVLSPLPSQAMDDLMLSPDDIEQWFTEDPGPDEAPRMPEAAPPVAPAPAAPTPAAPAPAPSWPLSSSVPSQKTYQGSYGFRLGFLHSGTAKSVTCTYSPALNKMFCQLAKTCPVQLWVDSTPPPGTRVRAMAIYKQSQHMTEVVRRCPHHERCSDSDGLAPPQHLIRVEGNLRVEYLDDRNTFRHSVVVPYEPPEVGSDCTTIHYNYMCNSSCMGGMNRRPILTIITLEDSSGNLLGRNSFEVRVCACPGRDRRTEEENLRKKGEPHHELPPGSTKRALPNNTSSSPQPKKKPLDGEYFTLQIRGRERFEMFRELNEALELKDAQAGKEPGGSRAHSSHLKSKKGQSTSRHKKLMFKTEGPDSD
For `CCc1cc(OC)c(C[C@H](C)N)cc1OC`, the result was inactive.
Take `CC1CCCC1`: the outcome was inactive.
As to `O=P(Cl)(Cl)Cl`, the outcome was inactive.
On the same count and under the same terms, the value for `CCCBr` was “inactive”.
Still for that read-out and setting: the value for `O=C=NC1CCCCC1` was “inactive”; that for `C[C@H](N)[C@H](O)c1ccc(O)c(O)c1` was “inactive”.
On the same count and under the same terms, under `CCN(CC)C(=O)N[C@@H]1C=C2c3cccc4[nH]cc(c34)C[C@@H]2N(C)C1` stands “inactive”.
Consider `CN[C@@H](C)[C@H](O)c1ccccc1`, for which the outcome was inactive.
The same measure, in the same setting: the value for `NC(=S)c1c(Cl)cccc1Cl` was “inactive”; that for `CCCCCBr` was “inactive”.
Same read-out and setting: under `C[N+]1(C)[C@@H]2CC[C@H]1CC(OC(=O)C(CO)c1ccccc1)C2` (stereo not given in full) stands “inactive”; under `CCCC(C)(COC(N)=O)COC(=O)NC1CC1` (stereo not given), “inactive”.
Same read-out and setting: the value for `CCC(C)Br` (stereo not given) was “inactive”; that for `CC(C)(CCl)C(=O)Cl` was “inactive”.
Take `O=[N+]([O-])c1ccc([As](=O)(O)O)cc1`: the result was inactive.
On the same count and under the same terms, under `CC1(C)S[C@@H]2[C@H](N)C(=O)N2[C@H]1C(=O)O` stands “inactive”; under `CCNCC(O)c1cccc(O)c1` (stereo not given), “inactive”; under `N#CCCl`, “inactive”.
Regarding `NC1CCC(CC2CCC(N)CC2)CC1` (stereo not given), the result was inactive.
Turning to `NC(=O)C(Cl)Cl`, the result was inactive.
On the same count and under the same terms, under `OC(c1ccccc1)(c1ccccc1)C1CCNCC1` stands “inactive”; under `COc1cc(CC(C)N)cc(OC)c1OC` (stereo not given), “inactive”.
Same read-out and setting: under `CC(C)NC(C)Cc1ccc(I)cc1` (stereo not given) stands “inactive”.
`CCCCCCCCCCn1cc[n+](C)c1`: the AC50 is 15.5 µM (active) and the outcome was inactive.
For `N#CCCC#N`, the result was inactive.
Still for that read-out and setting: under `NCCc1ccc(O)cc1` stands “inactive”; under `COP(N)(=S)Oc1ccccc1C(=O)OC(C)C` (stereo not given), “inactive”.

System in a further assay: not listed separately
Nature of the assay: TOX21_p53_BLA_p5_viability: Viability Assessment in the Tox21 HCT-116 p53 Agonism Beta-lactamase Assay, Phase 5 (AID 2283600). In outline:
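After the 460/530 nm beta-lactamase measurement, the wells received an ATP-detection luciferase reagent; signal was read 30 min later at RT. Compound treatment lasted 16 h on cells pre-incubated 5 h post-seeding.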
In the case of `CCc1cc(OC)c(C[C@H](C)N)cc1OC`, the result was inactive.
On the same count and under the same terms, the value for `O=P(Cl)(Cl)Cl` was “inactive”; that for `O=C=NC1CCCCC1` was “inactive”.
In the case of `C[C@H](N)[C@H](O)c1ccc(O)c(O)c1`, the outcome was inactive.
As to `CCN(CC)C(=O)N[C@@H]1C=C2c3cccc4[nH]cc(c34)C[C@@H]2N(C)C1`, the call was inactive.
Same read-out and setting: under `CN[C@@H](C)[C@H](O)c1ccccc1` stands “inactive”; under `CCCC(C)(COC(N)=O)COC(=O)NC1CC1` (stereo not given), “inactive”.
On the same count and under the same terms, the value for `C[C@@H]1[C@H]2Cc3ccc(O)cc3[C@]1(C)CCN2C` was “inactive”.
On the same count and under the same terms, the value for `CCC(C)Br` (stereo not given) was “inactive”; that for `O=[N+]([O-])c1ccc([As](=O)(O)O)cc1` was “inactive”; that for `CC1(C)S[C@@H]2[C@H](N)C(=O)N2[C@H]1C(=O)O` was “inactive”.
In the case of `CCNCC(O)c1cccc(O)c1` (stereo not given), the compound was classed as inactive.
On the same count and under the same terms, under `N#CCCl` stands “inactive”; under `CCN(CC)CCN1C(=O)CN=C(c2ccccc2F)c2cc(Cl)ccc21`, “inactive”; under `COc1ccc2c3c1O[C@H]1[C@H](O)CC[C@H]4[C@@H](C2)N(C)CC[C@@]341`, “inactive”.
Regarding `CC(C)NC(C)Cc1ccc(I)cc1` (stereo not given), the compound was called inactive.
In the case of `N#CCCC#N`, the compound was called inactive.
The same measure, in the same setting: the value for `COP(N)(=S)Oc1ccccc1C(=O)OC(C)C` (stereo not given) was “inactive”; that for `CC(=O)[C@@]1(O)CC[C@H]2[C@@H]3CCC4=CC(=O)CC[C@]4(C)C3(F)[C@@H](O)C[C@@]21C` (stereo not given in full) was “inactive”.

The next assay concerns the target Cellular tumor antigen p53 (Homo sapiens) (UniProt P04637). Put plainly: TOX21_p53_BLA_p4_ratio: Tox21 HCT-116 p53 Agonism Beta-lactamase Assay, Ratio, Phase 4 (AID 2283601). The procedure, abridged: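 Signal is the blue/green (460nm/530nm) ratio of cleaved versus uncleaved CCF4-AM substrate, read after 2 h substrate loading. Cells were HCT116 carrying the p53-responsive beta-lactamase reporter, dosed 16 h at 37C, 5% CO2; CellTiter-Glo measured in parallel.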
Take `CCc1cc(OC)c(C[C@H](C)N)cc1OC`: the result was inactive.
Turning to `CC1CCCC1`, the outcome was inactive.
With `O=P(Cl)(Cl)Cl`, the outcome was inactive.
`C[C@H](N)[C@H](O)c1ccc(O)c(O)c1`: the outcome was inactive.
Still for that read-out and setting: the value for `CN[C@@H](C)[C@H](O)c1ccccc1` was “inactive”.
Still for that read-out and setting: under `C[C@]12CC[C@H]3[C@@H](CCC4=CC(=O)CC[C@@H]43)[C@@H]1CC[C@@H]2OC(=O)CCc1ccccc1` stands “inactive”; under `NC(=S)c1c(Cl)cccc1Cl`, “inactive”.
The same measure, in the same setting: the value for `C[N+]1(C)[C@@H]2CC[C@H]1CC(OC(=O)C(CO)c1ccccc1)C2` (stereo not given in full) was “inactive”; that for `CCC(C)Br` (stereo not given) was “inactive”; that for `CCCCCCCCCC(=O)O[C@H]1CC[C@H]2[C@@H]3CCC4=CC(=O)CC[C@@H]4[C@H]3CC[C@]12C` was “inactive”.
For the compound `O=NN(CCO)CCO`, the outcome was inactive.
Regarding `O=[N+]([O-])c1ccc([As](=O)(O)O)cc1`, the outcome was inactive.
In the case of `CC1(C)S[C@@H]2[C@H](N)C(=O)N2[C@H]1C(=O)O`, the result was inactive.
The same measure, in the same setting: under `CCNCC(O)c1cccc(O)c1` (stereo not given) stands “inactive”; under `N#CCCl`, “inactive”; under `NC(=O)C(Cl)Cl`, “inactive”.
Still for that read-out and setting: the value for `CC(C)c1c(CN(C)C(C)Cc2ccccc2)n(C)n(-c2ccccc2)c1=O` (stereo not given) was “inactive”; that for `C[C@H]1CNCCc2ccc(Cl)cc21` was “inactive”; that for `COc1ccc2c3c1O[C@H]1[C@H](O)CC[C@H]4[C@@H](C2)N(C)CC[C@@]341` was “inactive”.
The same measure, in the same setting: the value for `CC(C)NC(C)Cc1ccc(I)cc1` (stereo not given) was “inactive”.
On to `CCCCCCCCCCn1cc[n+](C)c1`, for which the AC50 is 45.6 µM (active) and 21.5 µM (active) and 46 µM (active); the result was inactive.
For `COP(N)(=S)Oc1ccccc1C(=O)OC(C)C` (stereo not given), the result was inactive.
